According to PubChem BioAssay AID1159580 (chemical genetic matrix, 2015):
Several values for one entry are separate records, joined by “and”; a condition that tells them apart may be missing. Equal values may be shown once. In all, about 5,500 compounds went through this assay and about 2,000 (36%) were called active. Another 18% or so got no clear call; they are omitted. Cut-off read from the data, not from the text of the source: active = normalized growth mostly below about 0.91 (no sharp cut-off); inconclusive = no clear call, values can overlap the other calls; inactive = mostly above about 0.92. This is one part of the list.

Test: chemical genetic growth profiling, strain panel (AID 1159580);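 note: tested at 20 µM; growth read once vehicle control cultures reached saturation at 30 °C; 1 = growth at the plate median or of vehicle wells; lower values mean less growth of the strain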
Settings: S. cerevisiae deletion strains, growth OD

Measured: normalized growth

O=c1c(O)c(-c2ccc(O)c(O)c2)oc2cc(O)ccc12
active: locus YAL013W, strain DEP1, active compounds read low 0.836 | locus YDL074C, strain BRE1, active compounds read low 0.742 | locus YDR162C, strain NBP2, active compounds read low 0.831 | locus YDR502C, strain sam2, active compounds read low 0.915 | locus YER167W, strain BCK2, active compounds read low 0.9 | locus YGL086W, strain mad1, active compounds read low 0.905 | locus YGR078C, strain PAC10, active compounds read low 0.756 | locus YGR135W, strain pre9, active compounds read low 0.85 | locus YGR229C, strain SMI1, active compounds read low 0.372 | locus YHR030C, strain SLT2, active compounds read low 0.899 and 0.324 | locus YHR079C, strain IRE1, active compounds read low 0.381 | locus YHR129C, strain ARP1, active compounds read low 0.861 | locus YIL066C, strain RNR3, active compounds read low 0.846 | locus YJL095W, strain BCK1, active compounds read low 0.743 and 0.428 | locus YJR043C, strain POL32, active compounds read low 0.778 | locus YJR066W, strain TOR1, active compounds read low 0.59 | locus YJR075W, strain HOC1, active compounds read low 0.83
inactive: locus YAL021C, strain ccr4, active compounds read low 1 | locus YAL026C, strain drs2, active compounds read low 0.965 | locus YAL030W, strain snc1, active compounds read low 1 | locus YBL061C, strain skt5, active compounds read low 0.964 | locus YBR009C, strain hhf1, active compounds read low 1.01 | locus YBR021W, strain FUR4, active compounds read low 0.961 | locus YBR023C, strain chs3, active compounds read low 0.961 | locus YBR171W, strain sec66, active compounds read low 0.977 | locus YBR229C, strain ROT2, active compounds read low 0.993 | locus YBR231C, strain swc5, active compounds read low 0.921 | locus YBR279W, strain paf1, active compounds read low 0.983 | locus YCL011C, strain gbp2, active compounds read low 0.982 | locus YCL016C, strain dcc1, active compounds read low 0.977 | locus YCL029C, strain bik1, active compounds read low 0.988 | locus YCL069W, strain vba3, active compounds read low 1.01 | locus YCR088W, strain abp1, active compounds read low 1 | locus YDL005C, strain med2, active compounds read low 0.987 | locus YDL035C, strain GPR1, active compounds read low 0.864 | locus YDL040C, strain nat1, active compounds read low 1 | locus YDL101C, strain DUN1, active compounds read low 0.98 | locus YDL134C, strain PPH21, active compounds read low 0.955 | locus YDL185W, strain tfp1, active compounds read low 0.972 | locus YDL192W, strain arf1, active compounds read low 0.946 | locus YDR001C, strain nth1, active compounds read low 1 | locus YDR069C, strain doa4, active compounds read low 0.904 | locus YDR101C, strain arx1, active compounds read low 0.957 | locus YDR137W, strain rgp1, active compounds read low 0.978 | locus YDR150W, strain NUM1, active compounds read low 0.946 | locus YDR159W, strain sac3, active compounds read low 0.934 | locus YDR195W, strain ref2 0.969 | locus YDR297W, strain sur2, active compounds read low 0.966 | locus YDR318W, strain mcm21, active compounds read low 0.927 | locus YDR334W, strain swr1, active compounds read low 0.981 | locus YDR335W, strain msn5, active compounds read low 0.995 | locus YDR388W, active compounds read low 0.974 | locus YDR392W, strain spt3, active compounds read low 0.845 | locus YEL003W, strain gim4, active compounds read low 0.961 | locus YEL037C, strain rad23, active compounds read low 0.988 | locus YEL061C, strain CIN8 (second series), active compounds read low 0.996 | locus YEL061C, strain CIN8, active compounds read low 0.95 | locus YER015W, strain faa2, active compounds read low 0.974 | locus YER016W, strain bim1, active compounds read low 0.989 | locus YER110C, active compounds read low 0.982 | locus YER111C, strain swi4, active compounds read low 0.97 | locus YER155C, strain BEM2 (second series), active compounds read low 0.89 | locus YER155C, strain BEM2, active compounds read low 1.02 | locus YFR010W, strain ubp6, active compounds read low 0.96 | locus YGL078C, strain dbp3, active compounds read low 0.988 | locus YGL167C, strain pmr1, active compounds read low 0.972 | locus YGL173C, strain kem1, active compounds read low 0.938 | locus YGL227W, strain vid30, active compounds read low 0.994 | locus YGL240W, strain doc1, active compounds read low 1.03 | locus YGL248W, strain PDE1, active compounds read low 0.923 | locus YGL253W, strain hxk2, active compounds read low 0.969 | locus YGR252W, strain gcn5, active compounds read low 0.873 | locus YHR013C, strain ard1, active compounds read low 0.94 | locus YHR027C, strain rpn1, active compounds read low 0.988 | locus YHR079C, strain IRE1 (second series), active compounds read low 0.978 | locus YHR094C, strain hxt1, active compounds read low 1.01 | locus YHR142W, strain chs7, active compounds read low 0.982 | locus YHR200W, strain rpn10, active compounds read low 0.938 | locus YIL073C, strain SPO22, active compounds read low 0.851 | locus YIL125W, strain kgd1, active compounds read low 0.967 | locus YIR030C, strain dcg1, active compounds read low 1.01 | locus YJL092W, strain hpr5, active compounds read low 0.995 | locus YJL095W, strain BCK1 (second series), active compounds read low 0.981 | locus YJL115W, strain asf1, active compounds read low 0.998 | locus YJL129C, strain trk1, active compounds read low 0.966 | locus YJL134W, strain LCB3, active compounds read low 1 | locus YJL154C, strain vps35, active compounds read low 0.999 | locus YJL164C, strain tpk1, active compounds read low 0.985 | locus YJL166W, strain qcr8, active compounds read low 0.986 | locus YJL168C, strain set2, active compounds read low 0.985 | locus YJL187C, strain SWE1 (second series), active compounds read low 0.915
